In paper PMC5540273 (PLoS ONE, 2017):

What was measured:
Conditions in all cases: concentration: 1 μM, replicates: in singlicate; n = 1
[1] = test system: PAK6
[2] = test system: PAK7
[3] = test system: T1, PCTK1
T1 construct: gene CDK16

[4] = test system: T2, PCTK2
T2 construct: gene CDK17

[5] = test system: T3, PCTK3
T3 construct: gene CDK18

[6] = test system: PDGFRA
[7] = test system: PDGFRB
[8] = test system: PDPK1
[9] = test system: PFTAIRE2
[10] = test system: T4, PFTK1
T4 construct: gene CDK14

[11] = test system: PHKG1
[12] = test system: PHKG2
[13] = test system: PIK3C2B
[14] = test system: PIK3C2G
[15] = test system: PIK3CA
[16] = test system: PIK3CB
[17] = test system: PIK3CD
[18] = test system: PIK3CG
[19] = test system: T5, PIK4CB
T5 construct: gene PI4KB

[20] = test system: PIKFYVE
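Note: KINOMEscan kinase panel screen.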

| SMILES | %Inh [1] | %Inh [2] | %Inh [3] | %Inh [4] | %Inh [5] | %Inh [6] | %Inh [7] | %Inh [8] | %Inh [9] | %Inh [10] | %Inh [11] | %Inh [12] | %Inh [13] | %Inh [14] | %Inh [15] | %Inh [16] | %Inh [17] | %Inh [18] | %Inh [19] | %Inh [20] |
| --- | --- | --- | --- | --- | --- | --- | --- | --- | --- | --- | --- | --- | --- | --- | --- | --- | --- | --- | --- | --- |
| COc1cc2nccc(Nc3ccc(NC(=O)c4ccc(C)cc4)c(O)c3)c2cc1OC.Cl [GW440132] | 0% | 0% | 4% | 0% | 19% | 12% | 69% | 0% | 26% | 85% | 15% | 0% | 100% | 0% | 100% | 0% | 0% | 100% | 0% | 0% |
| CC(=O)Nc1nc2cnc(Nc3cc(NC(=O)c4cccc(CCC#N)c4)ccc3C)nc2s1 | 19% | 0% | 9% | 6% | 8% | 94.3% | 100% | 4% | 0% | 12% | 0% | 8% | 9% | 78% | 2% | 0% | 0% | 8% | 0% | 0% |
| Cc1cccc(-c2cc(Nc3ccncc3)c3ccccc3n2)n1 [GSK223675] | 0% | 0% | 13% | 7% | 0% | 2% | 23% | 0% | 27% | 16% | 0% | 1% | 4% | 0% | 7% | 0% | 0% | 7% | 21% | 23% |
| Cc1ccccc1-n1cnc2c(N)ncnc21 [SKF-97510] | 12% | 0% | 0% | 0% | 0% | 0% | 0% | 6% | 0% | 0% | 0% | 10% | 0% | 10% | 0% | 0% | 0% | 0% | 0% | 0% |
| Cc1c(Cn2ccn3c(=O)cc(N4CCOCC4)nc23)cccc1C(F)(F)F [GSK2289044] | 4% | 27% | 2% | 0% | 8% | 0% | 21% | 17% | 17% | 13% | 0% | 10% | 20% | 6% | 21% | 100% | 92% | 29% | 0% | 0% |
| Cc1ccc(NC(=O)Nc2cccc(Cl)c2)cc1-c1ccc(C(=O)Nc2ccncc2)cc1 [GSK1398468] | 0% | 1% | 0% | 0% | 0% | 43% | 99.9% | 0% | 16% | 20% | 0% | 11% | 0% | 0% | 8% | 0% | 0% | 0% | 0% | 2% |
| CC1=C(C(=O)Nc2cc3cn[nH]c3cc2F)C(c2ccc(C(F)(F)F)cc2)CC(=O)N1 (stereo not drawn) [GSK429286] | 0% | 0% | 3% | 0% | 5% | 0% | 18% | 0% | 0% | 12% | 0% | 0% | 0% | 0% | 0% | 0% | 34% | 0% | 0% | 0% |
| COc1ccc(C2=C(Nc3cccc(C(=O)O)c3)C(=O)NC2=O)cc1 [SB-390765] | 0% | 0% | 1% | 8% | 0% | 30% | 0% | 21% | 24% | 6% | 0% | 0% | 23% | 21% | 0% | 40% | 16% | 27% | 22% | 0% |
| O=C(Nc1ccc2c(c1)OCO2)NC1CCN(c2ccnc(Nc3ccc(F)cc3)n2)C1 (stereo not drawn) [GSK1379724] | 22% | 0% | 3% | 0% | 3% | 0% | 31% | 0% | 8% | 8% | 0% | 0% | 0% | 0% | 0% | 0% | 10% | 0% | 39% | 0% |
| Fc1cc(Cl)ccc1Nc1ccnc2cc(I)ccc12 [GW551191] | 0% | 0% | 4% | 0% | 0% | 9% | 88% | 0% | 9% | 4% | 0% | 0% | 0% | 0% | 0% | 0% | 0% | 0% | 0% | 0% |
| Nc1nc(-c2nccs2)c(-c2ccnc3ccccc23)s1 [GW693542] | 9% | 0% | 8% | 0% | 5% | 0% | 1% | 0% | 13% | 17% | 2% | 0% | 0% | 0% | 0% | 0% | 0% | 0% | 0% | 0% |
| COC(=O)c1c(-c2ccccc2)c2cc(OC)ccc2c(=O)n1Cc1ccccc1 | 3% | 5% | 0% | 4% | 9% | 70% | 99.5% | 0% | 10% | 6% | 7% | 31% | 0% | 0% | 3% | 14% | 5% | 0% | 0% | 13% |
| O=C(Nc1n[nH]c2nc(-c3nccs3)c(Br)cc12)C1CC1 [SB-742251] | 0% | 0% | 45% | 18% | 26% | 0% | 14% | 0% | 4% | 14% | 0% | 0% | 0% | 0% | 0% | 0% | 0% | 0% | 0% | 14% |
| COc1cccc(-c2cc(-c3c[nH]nc3-c3ccccn3)ccn2)c1 [GW680338] | 3% | 9% | 0% | 0% | 8% | 0% | 8% | 0% | 10% | 1% | 2% | 10% | 7% | 11% | 4% | 3% | 0% | 9% | 0% | 0% |
| COc1ccc(CNC(=O)NC2CCN(c3ccnc(Nc4cc(OC)c(OC)c(OC)c4)n3)C2)cc1 (stereo not drawn) [GSK1379748] | 0% | 2% | 7% | 0% | 0% | 15% | 54% | 0% | 9% | 0% | 0% | 31% | 0% | 0% | 0% | 0% | 3% | 0% | 46% | 6% |
| Cl.NC(=O)c1cccc(Nc2nccc(Nc3ccc(Oc4cccc(Cl)c4)c(Cl)c3)n2)c1 [GW659008] | 0% | 5% | 0% | 7% | 9% | 0% | 68% | 0% | 4% | 8% | 4% | 0% | 0% | 0% | 0% | 0% | 0% | 0% | 82% | 0% |
| O=C1NC(=O)C(N2CCc3ccccc32)=C1c1ccccc1Cl [SB-373598] | 55% | 0% | 3% | 1% | 17% | 0% | 4% | 32% | 9% | 0% | 0% | 23% | 1% | 0% | 0% | 0% | 10% | 12% | 0% | 0% |
| Cc1cccc(-c2nc(Nc3ccc4[nH]ncc4c3)c3ccccc3n2)n1 [GW857175] | 4% | 0% | 23% | 2% | 15% | 19% | 0% | 39% | 0% | 9% | 0% | 16% | 8% | 43% | 0% | 7% | 18% | 0% | 23% | 85% |
| Cc1cc(-c2ccc3c(c2)CC[C@@H](N[C@@H](C)c2ccccc2)C3)cnc1N.Cl [GW412617] | 5% | 15% | 6% | 0% | 0% | 0% | 75% | 22% | 6% | 0% | 21% | 3% | 0% | 0% | 1% | 0% | 0% | 0% | 1% | 0% |
| NC(=O)c1nnc2ccccc2c1N | 4% | 0% | 6% | 0% | 7% | 12% | 9% | 7% | 14% | 5% | 0% | 10% | 40% | 14% | 40% | 0% | 39% | 44% | 1% | 4% |
| COc1cc2ncnc(Nc3ccc4nc(-c5ccccc5)[nH]c4c3)c2cc1OC.Cl [GW282450] | 11% | 12% | 0% | 0% | 1% | 0% | 28% | 0% | 8% | 19% | 0% | 6% | 0% | 0% | 0% | 0% | 0% | 0% | 0% | 0% |
